Assay [1] relates to GB4. The assay is described as follows: qHTS profiling for inhibitors of Plasmodium falciparum proliferation (AID 504749). Note: potency is the fitted concentration of half-maximal effect. The conditions noted are these: P. falciparum in erythrocytes, SYBR Green DNA, 72 h; series mostly up to 28.7 µM. An outline of the steps: (§1)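 SYBR Green fluorescence (ex 485 nm, em 535 nm) reports parasite DNA after 72 h compound exposure of infected red cells at 0.3% parasitemia, 2.5% hematocrit; signal normalized to 0.29 uM artemisinin and vehicle wells.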

The test system of assay [2] is HB3. The description is as above. The note with it: P. falciparum in erythrocytes, SYBR Green DNA, 72 h; series mostly up to 28.7 µM. Summed up:
as §1

Assay [3] has as its system ICS. The assay is described as above. The conditions noted are these: P. falciparum in erythrocytes, SYBR Green DNA, 72 h; series mostly up to 28.7 µM. Summed up: as §1
The subject of assay [4] is JCK. The assay is described as above. The note with it: P. falciparum in erythrocytes, SYBR Green DNA, 72 h; series mostly up to 28.7 µM. An outline of the steps:
as §1

For assay [5], the system named is N140. Described as above. The note with it: P. falciparum in erythrocytes, SYBR Green DNA, 72 h; series mostly up to 28.7 µM. An outline of the steps: as §1
The subject of assay [6] is P93_24. Described as above. The note with it: P. falciparum in erythrocytes, SYBR Green DNA, 72 h; series mostly up to 28.7 µM. Summed up: as §1
Assay [7] concerns P94_40. The description is as above. The conditions noted are these: P. falciparum in erythrocytes, SYBR Green DNA, 72 h; series mostly up to 28.7 µM. An outline of the steps:
as §1

For assay [8], the system named is PAD. Described as above. The note with it: P. falciparum in erythrocytes, SYBR Green DNA, 72 h; series mostly up to 28.7 µM. Summed up:
as §1

In assay [9] the test system is PC15. The description is as above. The note with it: P. falciparum in erythrocytes, SYBR Green DNA, 72 h; series mostly up to 28.7 µM. An outline of the steps:
as §1

Assay [10] relates to PC26. The description is as above. The note with it: P. falciparum in erythrocytes, SYBR Green DNA, 72 h; series mostly up to 28.7 µM. Summed up:
as §1

Assay [11] has as its system PC49. The description is as above. The note with it: P. falciparum in erythrocytes, SYBR Green DNA, 72 h; series mostly up to 28.7 µM. An outline of the steps:
as §1

Assay [12] deals with SC27B. Described as above. The note with it: P. falciparum in erythrocytes, SYBR Green DNA, 72 h; series mostly up to 28.7 µM. An outline of the steps: as §1
For assay [13], the system named is TAB109. The description is as above. The conditions noted are these: P. falciparum in erythrocytes, SYBR Green DNA, 72 h; series mostly up to 28.7 µM. Summed up: as §1
The subject of assay [14] is TAB113. The assay is described as above. The note with it: P. falciparum in erythrocytes, SYBR Green DNA, 72 h; series mostly up to 28.7 µM. Summed up:
as §1

Assay [15] concerns TAB165. The assay is described as above. The conditions noted are these: P. falciparum in erythrocytes, SYBR Green DNA, 72 h; series mostly up to 28.7 µM. Summed up: as §1
The subject of assay [16] is W2. The assay is described as above. The conditions noted are these: P. falciparum in erythrocytes, SYBR Green DNA, 72 h; series mostly up to 28.7 µM. An outline of the steps: as §1
The test system of assay [17] is KB-3-1. The assay can be described thus: Cytotoxic Profiling of Annotated Libraries Using Quantitative High-Throughput Screening (AID 1296008). Note: % is set by controls: 0 for no effect and ±100 for the full control effect. The note with it: Five cell lines viability, CellTiter-Glo ATP luminescence, 48-72 h; max response: active compounds read low. Summed up: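 Cells exposed to compounds for 48 or 72 hr at 37 degrees Celsius. Viability read as ATP-coupled luminescence with CellTiter-Glo after 10 min at room temperature.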
A general note: Cellular ATP, detected with luciferase, serves as a proxy for viable cell number.

“And” between values parts separate entries of the source, which are not always exact repeats. Equal entries are not always repeated. Records with an inconclusive call do not appear. A number with no mark means an inactive call. The source made the active and inactive calls. Calls come from the whole dose curve; as a rule, active = well fitted inhibition curve with a large enough effect; inconclusive = small, poorly fitted or top-dose-only effect; inactive = flat fitted curve, though single readings scatter.
Note: nearly all actives have a fitted effect of over 60% in size.

Consider `CN1C(=O)C(O)N=C(c2ccccc2)c2cc(Cl)ccc21` (stereo not drawn), for which the Potency entry in [1], in [2], in assay [3], in assay [4], in assay [5] and in assay [6] was “inactive” in each case. In addition, the Potency result in assay [7], in [8], in [9], in assay [10], in assay [11] and in assay [12] was “inactive” each time. Further, the Potency result in assay [13], in assay [14], in assay [15] and in assay [16] was “inactive” in each case.
Consider `O=C1Nc2ccc(Cl)cc2C(c2ccccc2)=NC1O` (stereo not drawn), for which the Potency entry in assay [1], in [2], in [3], in assay [4], in assay [5] and in assay [6] was “inactive” throughout. Moreover, the Potency result in assay [7], in [8], in [9], in assay [10], in assay [11] and in assay [12] was “inactive” each time. The Potency result in assay [13], in assay [14], in [15] and in [16] was “inactive” each time. In addition, the max response in assay [17] is -4.67% and -16.2%.
Regarding `CN[C@@H](C)Cc1ccccc1`, the max response in assay [17] was -3.3%.
`COc1ccc2c(c1)C13CCCC[C@@H]1C(C2)N(C)CC3` (stereo partly drawn): the Potency entry in [2], in [4], in assay [5] and in [14] was “inactive” in each case. The Potency in [11] is 3.55 µM (active); in assay [16], 1.2 µM (active). Further, the max response in assay [17] was 18.3%.
With `COC(=O)C(c1ccccc1)C1CCCCN1` (stereo not drawn), the Potency result in [2], in assay [3], in [4], in assay [5], in assay [6] and in assay [7] was “inactive” in each case. The Potency entry in [8], in [9], in [10], in assay [12], in [13] and in assay [14] was “inactive” throughout. Further, the Potency result in [15] is “inactive”. Besides, the Potency in [16] is 4.26 µM (active). In addition, the max response in [17] was 5.58%.
For `CN1C[C@H](C(=O)N[C@]2(C)O[C@@]3(O)[C@@H]4CCCN4C(=O)[C@H](Cc4ccccc4)N3C2=O)C=C2c3cccc4[nH]cc(c34)C[C@H]21`, the Potency in assay [1] was 1.69 µM (active); in assay [2], 0.447 µM (active); in [3], 0.0398 µM (active); in assay [4], 7.08 µM (active); in [5] it was 0.282 µM (active); in assay [6] it was 0.398 µM (active). For the same compound, the Potency in assay [7] is 0.251 µM (active); in assay [8], 0.199 µM (active); in assay [9] it was 0.794 µM (active); in assay [10] it was 1.69 µM (active); in [11] it was 1.58 µM (active); in assay [12], 0.708 µM (active). For the same compound, the Potency is 1.12 µM (active) in [13], 0.794 µM (active) in assay [14], 0.447 µM (active) in assay [15] and 0.0536 µM (active) in assay [16]. In addition, the max response in [17] is -3.72%.

(Values after PubChem BioAssay (NCATS).)
